Results: PubChem BioAssay AID2069 (Sanford-Burnham Center for Chemical Genomics, 2009)
In all, about 1,200 compounds went through this assay and about 210 (18%) were called active. These entries were drawn from the full list. Unmarked numbers belong to inactive results. No stated cut-off is given here; in the data, active means inhibition above about 30%; inactive means the rest.

experiment: fluorescence readout artefact check – biochemical, HTRF, uHTS, artefact control for SUMOylation inhibitor project, confirmation (AID 2069); conditions: HTRF interference counterscreen, at 35 µM, stronger effect = higher value

Compound	inhibition
CCN(CC)CCOC(=O)c1ccc(N/C=C(/C#N)c2nc(-c3ccc(OC)c(OC)c3)cs2)cc1	6.75%
COc1c(C)oc2cc(O)ccc2c1=O	41% (active)
COC(=O)Cn1c2ccc(C)cc2c2nc(C)sc21	2.05%
COc1ccccc1Oc1c(C)oc2cc(OC(=O)c3ccco3)ccc2c1=O	36.7% (active)
O=c1nc(Nc2ccc(Br)cc2)sc2ccc([N+](=O)[O-])cc12	-4%
Cc1cc(C(=O)N/N=C/c2ccc(-c3ccc(C)c(Cl)c3)o2)n[nH]1	4.9%
CCCCC[C@H](O)/C=C/[C@@H]1[C@@H](C/C=C\CCCC(=O)OC)[C@@H](O)C[C@H]1O	23.6%
O=[N+]([O-])c1c(NCCCO)cc(Sc2nc3ccccc3s2)c2nonc12	3.25%
O=C(N/N=C/c1ccccc1)c1ccc(CN2C(=O)c3cccc4cccc2c34)cc1	38.8% (active)
Cc1cccn2c(=O)c3cc(C(=O)NC4CCCCCC4)sc3nc12	31.1% (active)
Oc1ccc(/C=N/Nc2cc(N3CCCC3)nc(N3CCCC3)n2)cc1	6.25%
O=C(Nc1ccc(F)cc1)C(=O)c1c(O)[nH]c2ccc([N+](=O)[O-])cc12	-2.85%
O=C(Nc1ccc2nsnc2c1)N1CCCCC1	12.4%
COc1ccc(/C=N/Nc2cc(N3CCCC3)nc(N3CCCC3)n2)cc1	27.9%
COc1ccccc1/C=N/Nc1cc(N(C)C)nc(N(C)C)n1	11.9%
O=C(Nc1ccc(Cl)c(Cl)c1)Nn1cnnc1	41.3% (active)
O=C1/C(=C/c2ccco2)Oc2c1ccc(O)c2CN1CCCCC1	37.6% (active)
O=C(CC1S/C(=N/N=C/C=C/c2ccccc2)NC1=O)Nc1ccc(Cl)c(Cl)c1 (configuration not stated)	-11.6%
COCCn1c(N)c(C(=O)NCC2CCCO2)c2nc3ccccc3nc21 (configuration not stated)	42.4% (active)

Compound	inhibition
CN(c1ccccc1)c1ccc(/C=C(\CCC(=O)O)c2nc3ccccc3s2)cc1[N+](=O)[O-]	7.85%
S=c1[nH]nc(-c2cc(-c3ccccc3)n[nH]2)n1/N=C/c1ccc(Br)s1	-6.25%
COc1ccccc1C(=O)Nc1sc2c(c1C(=O)NCc1ccco1)CCCC2	33.8% (active)
COc1cccc(NS(=O)(=O)c2ccc3c(c2)C2C=CCC2C(c2ccc(C(=O)O)cc2)N3)c1 (configuration not stated)	8.05%
O=C(N/N=C/c1cc(Br)cc(Br)c1O)c1ccncc1	12.4%
Nc1cccc2cnccc12	3.2%
Cc1[nH][nH]c(=O)c1C(c1c(C)[nH][nH]c1=O)c1cn(Cc2ccc(F)cc2)c2ccccc12	-43.9%
Cc1ccc(NC(=O)c2ccccc2OCC(=O)Nc2cccc(Cl)c2C)nc1	7.7%
CC(=O)Oc1c(/C=C(\C#N)C(N)=O)[nH]c2ccccc12	-17.9%
C=CCn1c(NC(=O)c2ccc(Br)o2)c(S(=O)(=O)c2ccccc2)c2nc3ccccc3nc21	8.1%
CC1(OC(=O)c2cccs2)C(=O)C=C2C=C3CCCN3C=C2C1=O (configuration not stated)	7.4%
CCc1ccc(NC(=O)NNC(=O)c2cc3ccccc3cc2O)cc1	8.2%
Cn1c2ccccc2c(=O)n2c(=O)c3ccccc3cc12	8.7%
N#Cc1c(N)n(-c2cccc(C(=O)O)c2)c2nc3ccccc3nc12	33.5% (active)
Cc1ccoc1C(=O)NCCCNC(=O)c1occc1C	0.95%
Cc1ccc(-n2nc(C)c3c2OC(N)=C(C#N)C3c2ccc(C)o2)cc1 (configuration not stated)	-11.4%
Cc1ccccc1NC(=O)CN1C(=O)S/C(=C\c2ccc(-c3cc(C(=O)O)ccc3C)o2)C1=O	28.9%
Nc1ccc2nn(-c3ccccc3)nc2c1	66% (active)
CCOC(=O)c1c(-c2ccccc2)oc2ccc(OC(C)C(=O)O)cc12 (configuration not stated)	58.6% (active)

Compound	inhibition
Cc1cc2c(NC(=O)Nc3ccc(C(C)(C)C)cc3)cccc2nn1	18.8%
Cc1cccc(C(=O)NC2C(=O)NNC2c2ccc(Cl)cc2)c1 (configuration not stated)	-5.5%
CCOC(=O)c1c(NC(=O)c2ccco2)n(C2CCCCC2)c2nc3ccccc3nc12	21.2%
O=C1NC(=Nc2ccc(O)cc2)S/C1=C\C=C\c1ccco1	8.5%
CCN(C(=S)Nc1cc(S(=O)(=O)N2CCOCC2)ccc1Cl)c1cccc2ccccc12	-26.1%
O=c1c2cc(N3CCOCC3)ccc2[nH]c(=S)n1CC1CCCO1 (configuration not stated)	55.1% (active)
CN(C)CCNS(=O)(=O)c1ccc2c3c(cccc13)C(=O)N2	60.6% (active)
Oc1ccc(Br)cc1CNc1cccc2cccnc12	-17.6%
Cc1ccc2oc(-c3ccc(C)c(NC(=O)Cc4cccs4)c3)nc2c1	22.6%
Cn1c(CNc2ccc(O)cc2)nc2ccccc21	-19.7%
CC(C)c1ccc(NC(=O)C[n+]2ccn(C3=C([O-])c4ccccc4C3=O)c2)cc1	-10.2%
Cc1ccc(Nc2nc(=O)c3cc([N+](=O)[O-])ccc3s2)cc1	5.9%
S=c1[nH]nc(-c2ccncc2)n1/N=C/c1cn(-c2ccccc2)nc1-c1ccc(Cl)cc1	-1.35%
CCCNC(=O)c1ccc2c(=O)c(O)c(-c3ccsc3)[nH]c2c1	46.5% (active)
NC(=O)CC(NC(=O)Cc1ccc(Br)cc1)c1ccc(NCCc2ccccc2F)c([N+](=O)[O-])c1 (configuration not stated)	5.95%
Cc1cc(=O)n2[nH]c(N)c(N=Nc3ccccc3F)c2n1	-14.7%
COc1ccc(-n2c3nc4ccccc4nc3c3c(=N)oc(C)nc32)cc1	-1.2%
CCOc1ccc(NC(=S)Nc2cccc3ccccc23)cc1	-13.5%
COc1ccc(Br)cc1CNc1ccc(O)cc1	-15.2%
